TDP1 cell noCPT: qHTS for Inhibitors of human tyrosyl-DNA phosphodiesterase 1 (TDP1): qHTS in cells in absence of CPT. DT40 Tdp1-/- hTDP1 cells, no CPT, ATP luminescence, 48 h. Potency, µM (highest dose often 46.2 µM), for inactives: top-dose activity change, negative = growth inhibition, most hits filed as inhibitors. 15% of 420,000 active; note: potency is the fitted concentration of half-maximal effect; nearly all actives have a fitted effect of over 55% in size
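Luminescent ATP content (CellTiter-Glo) served as the growth readout. Knockout chicken DT40 cells expressing human TDP1 were exposed to compounds without camptothecin for a minimum 48 hr at 37 °C.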
HT1080-NT tox: qHTS for induction of synthetic lethality in tumor cells producing 2HG: qHTS for the HT-1080-NT fibrosarcoma cell line; HT-1080-NT fibrosarcoma viability, CellTiter-Glo ATP luminescence, 48 h; Potency, µM (series often up to 46.1 µM), for inactives: at the highest dose activity, negative = less viability, usual class: cytotoxic; 1.6% of 360,000 active;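 note: NT is the 2HG producing partner of a matched IDH1 knockdown line; potency is the fitted concentration of half-maximal effect; 0% = DMSO-treated cells and -100% = media-only wells without cells; nearly all actives have a fitted effect of over 55% in size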
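HT-1080-NT; 750 cells/well; 5% FBS RPMI; 48 h compound, 37 degrees C; CellTiter-Glo luminescence; curve fitting and curve-class assignment.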
TDP1 cell CPT: qHTS for Inhibitors of human tyrosyl-DNA phosphodiesterase 1 (TDP1): qHTS in cells in presence of CPT; Potency, µM (series often up to 46.2 µM), inactives show at the top dose activity change, negative = growth inhibition, hits mostly inhibitors; chicken DT40 Tdp1-/-;hTDP1 cells + 20 nM CPT, ATP luminescence, 48 h; 12% of 420,000 active; note: potency is the fitted concentration of half-maximal effect; nearly all actives have a fitted effect of over 55% in size
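Cell growth measured by CellTiter-Glo luminescence after a minimum 48 h, 37 C compound exposure with 20 nM CPT in Tdp1-knockout DT40 cells stably expressing hTDP1, seeded 400/well; qHTS titration format.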
ELG1 DNA repair: qHTS screen for small molecules that inhibit ELG1-dependent DNA repair in human embryonic kidney (HEK293T) cells expressing luciferase-tagged ELG1; Potency, µM (series often up to 46.1 µM), for the others: at the highest dose activity change, negative = inhibition, hits mostly inhibitors; HEK293T ELG1-luciferase reporter, luminescence, 16 h; DNA damage induced by 5-fluorouridine; 2.3% of 330,000 active; AID 504467, 2011; note: potency is the fitted concentration of half-maximal effect; nearly all actives have a fitted effect of over 55% in size
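5-Fluorouridine DNA damage + compound/DMSO, 2,000 cells/well, 16 h, 37 °C/5% CO2. ONE-Glo, 30 min RT, luminescence. Readout = decrease in reporter signal.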
HT1080 IDH1KD tx: qHTS for induction of synthetic lethality in tumor cells producing 2HG: qHTS for the HT-1080-IDH1KD cell line. Potency, µM (doses to about 46.1 µM), inactives show at the top dose activity, negative = toxicity, usual class: cytotoxic. 2% of 360,000 active. HT-1080 IDH1 knockdown viability, ATP luminescence, 48 h;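 note: potency is the fitted concentration of half-maximal effect; 0% = DMSO wells and -100% = cell-free medium wells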
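HT-1080-IDH1KD cells (IDH1 knocked down), 750/well in RPMI with 5% FBS, treated with compound 48 h at 37 degrees C. Viability by CellTiter-Glo luminescence, normalised to DMSO and no-cell wells; concentration-response curves classed.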
IL-1B inflam inh: qHTS for Inhibitors of Inflammasome Signaling: IL-1-beta AlphaLISA Primary Screen; AID 743279, 2014; activity change, % at 57.5 µM; 4.7% of 360,000 active; THP-1 LPS/ATP IL-1B secretion, AlphaLISA, 16 h; active compounds read low; in the data active = activity change below about -50%; inconclusive = mostly about -30% to -49%
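THP-1 cells pretreated 1 hr with compounds (up to 57.5 uM final), then stimulated with LPS (250 ng/mL final) plus ATP (1.25 mM final); secreted IL-1B measured by AlphaLISA after 16 hr, decreased signal indicating inhibition.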
The depositor's hits bear a star; u = inconclusive; x = no result shown; [ ] = another dose, or the depositor's remark. The list is not random: actives were taken first. Their share in the collection is about 19%. Unless noted, calls come from the whole dose curve; as a rule, active = well fitted curve in the direction sought with a large enough effect; inconclusive = small, poorly fitted or top-dose-only effect, or another doubt; inactive = no such curve, though single readings can be large; an effect the other way counts as inactive or inconclusive. Unless noted, % is set by controls: 0 for no effect and ±100 for the full control effect.

SMILES	TDP1 cell noCPT	HT1080-NT tox	TDP1 cell CPT	ELG1 DNA repair	HT1080 IDH1KD tx	IL-1B inflam inh
COc1ccc(-c2csc(=Nc3c(C)n(C)n(-c4ccccc4)c3=O)n2C(C)(C)C)cc1	-8.6%	-0.6%	-2.3%	11.2%	-3.9%	-5.9
Cc1ncc2c(c1CNS(=O)(=O)N(C)C)CCN(C(=O)c1ccc(F)cc1Cl)C2	-12.6%	x	0.9%[9.04 µM]	x	x	x
COc1ccc(O)c(C=Nc2cc(NC(C)=O)c(Cl)cc2Cl)c1	-13.2%	5.4%	4.5%	-1.2%	1.8%	11.0
O=C1[C@H]2[C@@H](c3ccccc3)N[C@]3(CCCN(Cc4ccco4)C3=O)[C@H]2C(=O)N1Cc1ccccc1	u	-7.5%	u	x	-1.4%	-20.9
Fc1ccc(Nc2nc3nonc3nc2Nc2cccc(C(F)(F)F)c2)cc1	0.164µM*	x	0.326µM*	x	x	x
COc1ccc(NS(=O)(=O)c2cccc(C(=O)NCC(c3ccc(OC)cc3)N3CCCCC3)c2)cc1 (stereo not given)	-29.3%	-25.0%	u	x	-23.5%	-3.9
CCCn1c(=O)[nH]c(=O)c2c1nc(-c1ccc(C#N)cc1)n2CCOC	-16.5%	9.7%	6.0%	-1.7%	4.4%	2.5
CCN(CC)S(=O)(=O)c1ccc2oc(Nc3ccc4c(c3)OCCO4)nc2c1	23.1µM*	-29.7%	16.4µM*	u	u	20.7
CC(=O)c1ccc(NC(=O)CSc2nnc3c(n2)[nH]c2ccccc23)cc1	16.4µM*	x	u	x	x	x
COCCCn1c(=NC(C)=O)c(C#N)cc2c(=O)n3cccc(C)c3nc21	-28.9%	20.3%	2.7%	-10.9%	5.4%	x
CC(C)(C)OC(=O)N1C[C@H](O)C[C@H]1C(=O)OCC(=O)c1ccc([N+](=O)[O-])cc1	u	3.3%	16.4µM*	-1.4%	12.7%	7.9
O=C(NCC(c1cccnc1)N1CCc2ccccc21)c1ccc(F)cc1 (stereo not given)	18.4µM*	x	23.1µM*	x	x	x
CCN1CCN(c2nc3c(S(=O)(=O)c4ccc(Br)cc4)nnn3c3ccsc23)CC1	u	x	-23.1%	x	x	x
COc1ccc(-c2nc3ccc(C)cn3c2Cc2ccsc2)cc1OC	7.31µM*	u	8.2µM*	x	u	-17.4
NS(=O)(=O)c1ccc(CCNC(=O)Nc2ccc(Cl)c(Cl)c2)cc1	23.1µM*	-22.9%[9.24 µM]	u	u	u	-10.9
Cc1nc(-c2ccc(S(=O)(=O)NCc3ccc(OC(C)C)cc3)cc2)co1	25.9µM*	x	u	x	x	x
O=c1oc2ccccc2c(O)c1C=Nc1cccnc1	2.6%	u	-15.5%	-3.4%	u	1.2
O=C(Nc1cccc(S(=O)(=O)N2CCCCC2)c1)c1c2c(nc3ccccc13)CCN(Cc1ccccc1)C2	18.4µM*	-20.1%	20.6µM*	u	-21.3%	-1.0
CCC[C@@H](CN1CCC[C@H]1CN1C(N)=NC[C@H]1C(C)C)N1C[C@@H](Cc2ccccc2)N(CCCC2CCCC2)C1=N	16.4µM*	1.2%	u	u	0.8%	-63.5*
CN(C)C(=O)c1ccc(-c2cc3onc(-c4ccccc4)c3c(=O)n2C)cc1	16.4µM*	0.8%	u	u	4.1%	8.0
Cn1c(=O)c(=O)n(C)c2cc(NS(=O)(=O)c3ccc(Br)cc3)c(Cl)cc21	u	x	-26.1%	x	x	x
S=C(NCc1ccco1)Nc1ccc(Oc2ccc(Cl)cc2)cc1	u	u	u	u	u	-90.5*
COc1ccc(Cc2c(-c3ccc(C#N)cc3)nc3c4ccccc4ccn23)c(C)c1	u	3.1%	u	x	0.1%	21.0
COc1ccc2[nH]c(=O)c(CN(CC3CCCO3)C(=S)Nc3cccc(C)c3)cc2c1 (stereo not given)	u	-11.6%	u	-5.6%	-8.4%	-15.4
CCOc1ccc(C(=O)OC(C)CN2CCN(C)CC2)cc1 (stereo not given)	-8.3%	7.8%	1.6%	17.9%	4.3%	2.6
SMILES	TDP1 cell noCPT	HT1080-NT tox	TDP1 cell CPT	ELG1 DNA repair	HT1080 IDH1KD tx	IL-1B inflam inh
CC(C)c1nc2ccc(C(=O)NCc3ccc(N(C)C)cc3)cc2o1	-13.5%	x	12.3%	x	x	x
O=C(c1cc(-c2cccnc2)nc2ccc(Br)cc12)N1CCN(c2ncccn2)CC1	18.4µM*	-6.0%	u	u	-7.3%	-5.6
CC(=O)Nc1nc(C)c(C(C)=O)s1	u	13.6%	14.6µM*	-2.7%	13.0%	16.3
Cc1c(Cl)cccc1NC(=O)CN1C(=O)CCn2nc(-c3cccn3C)cc21	-24.3%	x	-6.2%	x	x	x
O=C(Nc1cccc2nsnc12)c1cc2c(cc1Cl)Sc1nccn1S2(=O)=O	u	8.9%	23.1µM*	x	-0.3%	6.0
Cc1ccnc(NC(=O)c2cccc(S(=O)(=O)N3CCN(c4ccccc4)CC3)c2)c1	u	-14.9%	0.1%	u	-19.6%	-13.4
CC1=C(C(=O)Nc2ccccc2)C(c2ccc(C)o2)n2c(s/c(=C/c3ccccc3)c2=O)=N1 (stereo not given)	u	-4.4%	-22.5%	20.6µM*	-10.3%	u
CC(C)CN1CCC(=O)N(CCN=[N+]=[N-])CC1	0.8%	4.1%	u	u	6.7%	14.5

Screens (PubChem BioAssay)
